Assay results taken from PubChem BioAssay (EPA / NIEHS).
Inconclusive results are not listed. Active and inactive are the calls of the source. How the source made its calls: active means hit-call score of the fitted dose curve at least 0.9, where 1 is the maximum; inconclusive means response in the unintended direction; inactive means score below 0.9.

Assays:
[1] = TOX21_p53_BLA_p2_viability: Viability Assessment in the Tox21 HCT-116 p53 Agonism Beta-lactamase Assay, Phase 2 (AID 2283591);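 further: compound exposure lasted 16 h at 37 °C; actives lower the ATP signal meaning cytotoxicity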
In short: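 HCT116 p53-bla cells, 4000/well, dosed after 5 h plating (217-fold dilution of DMSO stocks) and incubated 16 h at 37C. Viability taken as cellular ATP by CellTiter-Glo luminescence after 30 min RT; signal loss marks cytotoxicity.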

[2] = molecular target: Cellular tumor antigen p53 (Homo sapiens) (UniProt P04637); assay: TOX21_p53_BLA_p2_ratio: Tox21 HCT-116 p53 Agonism Beta-lactamase Assay, Ratio, Phase 2 (AID 2283592)
In short: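 Ratio endpoint: beta-lactamase cleavage of CCF4-AM, blue (460 nm) over green (530 nm). HCT116 reporter line; 16 h treatment, 37C; substrate 2 h RT.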

[3] = TOX21_p53_BLA_p3_viability: Viability Assessment in the Tox21 HCT-116 p53 Agonism Beta-lactamase Assay, Phase 3 (AID 2283593);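 further: cells exposed to compound for 16 h before reading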
In short: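 HCT116 cells, 4000/well, dosed 5 h after plating by pin transfer (217-fold dilution from DMSO stock) and incubated 16 h at 37C, 5% CO2. Viability read as ATP luminescence with CellTiter-Glo after 30 min at room temperature.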

[4] = molecular target: Cellular tumor antigen p53 (Homo sapiens) (UniProt P04637); assay: TOX21_p53_BLA_p3_ratio: Tox21 HCT-116 p53 Agonism Beta-lactamase Assay, Ratio, Phase 3 (AID 2283596)
In short: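 Cells were seeded at 4000/well, rested 5 h at 37C, then dosed with DMSO compound solutions (217-fold dilution) for 16 h. CCF4-AM substrate was loaded for 2 h at room temperature, and the 460/530 nm emission ratio was fitted for gain of signal versus DMSO.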

[5] = TOX21_p53_BLA_p4_viability: Viability Assessment in the Tox21 HCT-116 p53 Agonism Beta-lactamase Assay, Phase 4 (AID 2283597);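 further: hits lower the luminescence signal meaning cytotoxicity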
In short: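 Cytotoxicity was inferred from loss of CellTiter-Glo luminescence. HCT116 cells had been dosed with compounds after 5 h plating, incubated 16 h at 37C and 5% CO2, and exposed to the CCF4-AM substrate for 2 h.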

[6] = TOX21_p53_BLA_p5_viability: Viability Assessment in the Tox21 HCT-116 p53 Agonism Beta-lactamase Assay, Phase 5 (AID 2283600)
In short: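 Luciferase-coupled ATP quantitation of cells treated for 16 h (37C, 5% CO2) with test chemicals delivered in DMSO via a 217-fold dilution; 4000 cells/well; reagent incubated 30 min at room temperature before luminescence reading.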

[7] = molecular target: Cellular tumor antigen p53 (Homo sapiens) (UniProt P04637); assay: TOX21_p53_BLA_p5_ratio: Tox21 HCT-116 p53 Agonism Beta-lactamase Assay, Ratio, Phase 5 (AID 2283599)
In short: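 HCT-116 p53-bla cells (4000/well) plated 5 h, dosed with compound (217-fold DMSO dilution) for 16 h at 37 C; CCF4-AM substrate 2 h at room temperature. Activity is the 460/530 nm emission ratio (405 nm excitation), fitted in gain-of-signal direction versus DMSO.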

[8] = molecular target: Cellular tumor antigen p53 (Homo sapiens) (UniProt P04637); assay: TOX21_p53_BLA_p4_ratio: Tox21 HCT-116 p53 Agonism Beta-lactamase Assay, Ratio, Phase 4 (AID 2283601)
In short: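 HCT-116 p53 beta-lactamase reporter cells (4000/well) preincubated 5 h, then compound (217-fold dilution of DMSO stock) for 16 h at 37C. CCF4-AM substrate added 2 h at room temperature; 460/530 nm emission ratio fitted upward versus DMSO.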

Measured: AC50

Sequence of Cellular tumor antigen p53 (Homo sapiens) (P04637 whole entry, looked up): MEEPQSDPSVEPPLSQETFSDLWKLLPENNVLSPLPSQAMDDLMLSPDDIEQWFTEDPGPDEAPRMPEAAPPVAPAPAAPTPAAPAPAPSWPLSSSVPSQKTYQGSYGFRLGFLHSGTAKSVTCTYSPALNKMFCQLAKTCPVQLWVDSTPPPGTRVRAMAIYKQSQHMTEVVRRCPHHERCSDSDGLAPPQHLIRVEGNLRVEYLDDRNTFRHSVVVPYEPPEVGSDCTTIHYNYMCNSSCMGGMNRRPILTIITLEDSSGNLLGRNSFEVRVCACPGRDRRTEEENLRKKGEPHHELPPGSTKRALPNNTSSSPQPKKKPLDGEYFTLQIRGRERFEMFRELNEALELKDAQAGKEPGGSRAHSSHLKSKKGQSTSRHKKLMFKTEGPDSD

C[C@H](CN1CCCC1)C(=O)c1ccc(C(F)(F)F)cc1
not listed: [7] | [8]
inactive: all other assays above

CCCCCCCCCCCCCCCC(=O)OC[C@H](COP(=O)([O-])OCC[N+](C)(C)C)OC(=O)CCCCCCCCCCCCCCC
not listed: [6]
inactive: all other assays above

O=P(O)(O)C(O)(Cc1cccnc1)P(=O)(O)O
not listed: [6]
inactive: all other assays above

O=C1c2ccccc2C(=O)C1(O)O
inactive: [6]
active: [1] 88.5 µM | [2] 31.8 µM | [3] 63.8 µM | [4] 22.8 µM | [5] 60.2 µM | [8] 36.3 µM

CN(C(=O)CCCOc1ccc2[nH]c(=O)ccc2c1)C1CCCCC1
not listed: [7] | [8]
inactive: all other assays above

CC1(C)S[C@@H]2[C@H](NC(=O)[C@H](N)c3ccccc3)C(=O)N2[C@H]1C(=O)OCOC(=O)[C@@H]1N2C(=O)C[C@H]2S(=O)(=O)C1(C)C
not listed: [7]
inactive: all other assays above

OC(CCN1CCCC1)(c1ccccc1)C1CCCCC1 (stereo not drawn)
not listed: [7]
inactive: all other assays above

Cc1cc(C(C)(C)C)c(O)c(C)c1Cn1c(=O)n(Cc2c(C)cc(C(C)(C)C)c(O)c2C)c(=O)n(Cc2c(C)cc(C(C)(C)C)c(O)c2C)c1=O
active: [4] 56.3 µM
not listed: [7]
inactive: all other assays above

CCCCCCCCCI
not listed: [7]
inactive: all other assays above

COC(=O)c1ccc(C(=O)O)cc1
not listed: [7]
inactive: all other assays above

O=C(NOC[C@H](O)CO)c1ccc(F)c(F)c1Nc1ccc(I)cc1F
not listed: [7]
inactive: all other assays above

CC(C)=CCC1C(=O)N(c2ccccc2)N(c2ccccc2)C1=O
active: [1] 32.6 µM | [2] 7.19 µM | [3] 34.3 µM | [4] 10.2 µM | [5] 33.5 µM | [6] 42.1 µM
inactive: [8]

CC/C=C\C/C=C\C/C=C\C/C=C\C/C=C\CCCC(=O)O
not listed: [7]
inactive: all other assays above

CC(O)C(CO)C(C)O (stereo not drawn)
not listed: [7]
inactive: all other assays above

CN(C/C=C/C#CC(C)(C)C)Cc1cccc2ccccc12
not listed: [7]
inactive: all other assays above

O=C(O)CCCCCCCCCCCBr
not listed: [7]
inactive: all other assays above

C[Si](NC1CCCCC1)(NC1CCCCC1)NC1CCCCC1
active: [5] 88.8 µM
not listed: [7]
inactive: all other assays above

O=C(O)CCCCCC(=O)O
not listed: [7]
inactive: all other assays above

CC(=O)OC(C)OC(=O)C(C)c1ccc(-c2ccccc2)c(F)c1 (stereo not drawn)
not listed: [7]
inactive: all other assays above

O=[N+]([O-])c1cccc(I)c1
not listed: [7]
inactive: all other assays above
